# PubChem BioAssay
# A number with no mark means an inactive call. For some assays here: Measured potencies and affinities stand elsewhere. The source made the active and inactive calls. Unless noted, how the calls were made is not given here.
# Legend:
# [1] = antimalarial activity against Dd2 strain (AID 2302;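 active means growth inhibition above 50% at the single 2 µM test dose, taken to imply half-maximal potency below 2 µM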;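 further: 0% = DMSO untreated growth and 100% = chloroquine plus artemisinin killed control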); details: P. falciparum Dd2 in RBCs, LDH growth readout, 72 h; at 2 µM; hits give high values
# [2] = human hepatoma cell viability loss – ATP luminescence, cytotoxicity control for P. falciparum antimalarial project, primary screen (AID 2303;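 active means inhibition above 50%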;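 further: 0% = DMSO wells and 100% = digitonin-killed cells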); details: HepG2 viability, 24-48 h, at 10 µM, hits give high values
# [3] = target: L-lactate dehydrogenase (Plasmodium falciparum (isolate CDC / Honduras)) (UniProt Q27743); test: PfLDH activity inhibition – cell lysate, 3D7 strain, counter-screen for P. falciparum growth inhibition project (AID 2304);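 further: 0% = vehicle and 100% = reference inhibitor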; details: P. falciparum 3D7 crude extract, LDH APAD/NBT absorbance; at 2 µM; hits give high values
# [4] = inhibition of 3D7 malaria parasite growth – strain 3D7 (AID 2306);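 further: 0% = DMSO wells and 100% = chloroquine plus artemisinin control wells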; details: P. falciparum 3D7 erythrocytic growth, LDH absorbance, 72 h; at 2 µM; hits give high values
# [5] = target: Calcium-dependent protein kinase 1 (Plasmodium falciparum (isolate 3D7)) (UniProt P62344); test: PfCDPK1 kinase inhibitors, biochemical, TCAMS library (AID 1159585; cut-off not given, nearly all actives have IC50 up to about 0.98 µM;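 further: inhibitors leave more ATP so luminescence rises with inhibition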); details: recombinant PfCDPK1, Kinase-Glo ATP depletion luminescence
# [6] = target: Plasmodium falciparum protein kinase 6 (PK6, PF3D7_1337100) (UniProt Q8IDW1); test: PfPK6 kinase inhibitors, biochemical, TCAMS library (AID 1159586); details: recombinant PfPK6, Kinase-Glo ATP depletion luminescence
# [7] = target: Protein kinase 7 (PK7), Plasmodium falciparum 3D7 (PF3D7_0213400) (UniProt Q7YTF7); test: inhibition of Plasmodium PK7 catalytic activity – biochemical, TCAMS antimalarial set, Kinase-Glo luminescence (AID 1159587); details: recombinant PfPK7, Kinase-Glo ATP depletion luminescence
# [8] = target: Calcium-dependent protein kinase 4 (Plasmodium falciparum (isolate 3D7)) (UniProt Q8IBS5); test: PfCDPK4 kinase inhibitors, biochemical, TCAMS library (AID 1159588; cut-off not given, nearly all actives have IC50 up to about 0.91 µM); details: recombinant PfCDPK4, Kinase-Glo ATP depletion luminescence
# Sequence of Calcium-dependent protein kinase 4 (Plasmodium falciparum (isolate 3D7)) (Q8IBS5 whole entry, looked up): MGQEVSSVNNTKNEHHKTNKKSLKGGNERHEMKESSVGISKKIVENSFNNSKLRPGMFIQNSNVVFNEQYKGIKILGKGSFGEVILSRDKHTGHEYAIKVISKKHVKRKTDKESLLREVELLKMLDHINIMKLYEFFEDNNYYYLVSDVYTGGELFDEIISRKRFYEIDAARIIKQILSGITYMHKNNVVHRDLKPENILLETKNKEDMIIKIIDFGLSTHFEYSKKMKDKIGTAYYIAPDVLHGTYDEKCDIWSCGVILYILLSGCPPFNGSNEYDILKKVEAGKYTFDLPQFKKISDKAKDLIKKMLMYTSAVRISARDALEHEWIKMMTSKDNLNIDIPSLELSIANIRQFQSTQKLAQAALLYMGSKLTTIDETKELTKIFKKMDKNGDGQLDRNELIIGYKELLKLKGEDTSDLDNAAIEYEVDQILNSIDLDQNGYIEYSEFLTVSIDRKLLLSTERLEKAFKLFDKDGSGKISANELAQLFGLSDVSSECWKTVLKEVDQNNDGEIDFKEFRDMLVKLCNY
# Sequence of L-lactate dehydrogenase (Plasmodium falciparum (isolate CDC / Honduras)) (Q27743 whole entry, looked up): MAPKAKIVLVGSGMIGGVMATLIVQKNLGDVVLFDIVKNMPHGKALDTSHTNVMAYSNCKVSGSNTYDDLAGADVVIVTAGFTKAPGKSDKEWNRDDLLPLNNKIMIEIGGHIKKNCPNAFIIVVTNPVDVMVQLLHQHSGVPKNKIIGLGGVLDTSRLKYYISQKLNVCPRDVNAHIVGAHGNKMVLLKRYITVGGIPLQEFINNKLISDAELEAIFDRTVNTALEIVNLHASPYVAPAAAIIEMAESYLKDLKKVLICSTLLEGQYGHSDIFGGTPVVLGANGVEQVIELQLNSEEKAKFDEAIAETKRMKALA
# Sequence of Protein kinase 7 (PK7), Plasmodium falciparum 3D7 (PF3D7_0213400) (Q7YTF7 1-343): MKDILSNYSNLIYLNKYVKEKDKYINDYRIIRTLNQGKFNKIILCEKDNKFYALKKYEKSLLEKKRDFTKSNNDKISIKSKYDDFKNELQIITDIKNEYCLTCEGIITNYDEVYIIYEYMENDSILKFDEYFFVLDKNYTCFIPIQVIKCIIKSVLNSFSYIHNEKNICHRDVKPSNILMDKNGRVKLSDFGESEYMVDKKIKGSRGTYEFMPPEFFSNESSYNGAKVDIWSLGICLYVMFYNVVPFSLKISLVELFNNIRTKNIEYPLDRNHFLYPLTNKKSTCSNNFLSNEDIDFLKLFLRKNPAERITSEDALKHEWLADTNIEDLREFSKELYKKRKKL
# Sequence of Calcium-dependent protein kinase 1 (Plasmodium falciparum (isolate 3D7)) (P62344 whole entry, looked up): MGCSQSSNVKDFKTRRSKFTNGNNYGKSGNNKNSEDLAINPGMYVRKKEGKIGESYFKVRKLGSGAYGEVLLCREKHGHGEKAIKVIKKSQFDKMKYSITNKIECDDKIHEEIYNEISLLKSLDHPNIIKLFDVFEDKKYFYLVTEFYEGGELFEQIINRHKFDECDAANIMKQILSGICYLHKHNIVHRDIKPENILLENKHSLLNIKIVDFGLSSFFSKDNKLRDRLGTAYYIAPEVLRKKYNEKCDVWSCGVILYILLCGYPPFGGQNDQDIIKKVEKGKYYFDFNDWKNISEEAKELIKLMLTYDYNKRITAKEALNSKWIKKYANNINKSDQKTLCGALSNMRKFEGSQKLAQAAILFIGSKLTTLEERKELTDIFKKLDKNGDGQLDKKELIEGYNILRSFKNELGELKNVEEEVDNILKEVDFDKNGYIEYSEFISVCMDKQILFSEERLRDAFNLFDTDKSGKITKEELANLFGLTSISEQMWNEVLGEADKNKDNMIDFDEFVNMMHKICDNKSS
# Sequence of Plasmodium falciparum protein kinase 6 (PK6, PF3D7_1337100) (Q8IDW1 1-305): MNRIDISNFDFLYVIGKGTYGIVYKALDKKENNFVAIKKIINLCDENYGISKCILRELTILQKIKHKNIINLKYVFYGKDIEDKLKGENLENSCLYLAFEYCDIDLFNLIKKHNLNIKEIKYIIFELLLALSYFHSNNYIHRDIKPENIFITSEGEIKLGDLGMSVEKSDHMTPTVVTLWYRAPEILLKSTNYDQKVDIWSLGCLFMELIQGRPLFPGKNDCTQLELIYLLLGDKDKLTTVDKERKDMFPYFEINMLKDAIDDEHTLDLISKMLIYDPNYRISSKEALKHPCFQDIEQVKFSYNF
Structure (SMILES),growth inhibition [1],inhibition [2],inhibition [3] [%],growth inhibition [4],outcome [5],outcome [6],outcome [7],outcome [8]
Cc1nc(N)nc(N)c1OCCCCOc1ccccc1,4%,62% (active),-1,94% (active),inactive,inactive,inactive,inactive
CNC(=O)c1cnc(Nc2ccc3[nH]c(=O)[nH]c3c2)nc1Nc1cccc(OC(C)C)c1,94% (active),18%,-8,89% (active),inactive,inactive,inactive,inactive
CN(C)c1ccc(CN2CCC(NC(=O)c3ccc(-c4ccccc4Cl)s3)CC2)cc1,27%,35%,-1,82% (active),inactive,inactive,inactive,inactive
C=CCC1OC(=O)c2cc(OC)cc(OC)c21 (stereo not given),100% (active),100% (active),2,95% (active),inactive,inactive,inactive,inactive
O=C(Nc1ccccc1)c1cnc[nH]1,-1%,-7%,1,92% (active),inactive,inactive,inactive,inactive
COc1ccc(Nc2nc(NCc3ccco3)c3ccccc3n2)cc1,76% (active),38%,-4,99% (active),inactive,inactive,inactive,inactive
CN(CCCCCN1CCC(NC(=O)Nc2ccc(Oc3ccccc3)cc2)C1)C(=O)/C=C/c1ccc(Cl)c(Cl)c1 (stereo not given),14%,50% (active),-2,98% (active),inactive,inactive,inactive,inactive
Cc1cccc2[nH]c(-c3ccc(-c4ccc(CN5CCN(CC6CCCN(C)C6)CC5)cc4)s3)nc12 (stereo not given),99% (active),63% (active),-3,101% (active),inactive,inactive,inactive,inactive
NS(=O)(=O)c1cccc(Br)c1,-5%,0%,0,98% (active),inactive,inactive,inactive,inactive
Nc1c2ccccc2nc2cc(Cl)ccc12,86% (active),24%,-3,103% (active),inactive,inactive,inactive,inactive
Cc1cccc2[nH]c(-c3ccc(-c4cccc(NCc5cn6cccnc6n5)c4)cc3)nc12,63% (active),9%,-3,94% (active),inactive,inactive,inactive,inactive
O=C(NC1CCN(c2ccc(F)cc2[N+](=O)[O-])CC1)c1cccs1,91% (active),-9%,-1,90% (active),inactive,inactive,inactive,inactive
CO/C(=C\C=C\c1cc2cc(Cl)c(Cl)cc2[nH]1)C(=O)NC1CCN(CCNc2ccccc2)CC1,98% (active),60% (active),1,102% (active),inactive,inactive,inactive,inactive
Cc1[nH]c(C)c(-c2ccc(OCCSc3ccncc3)cc2)c(=O)c1Br,95% (active),-6%,-6,95% (active),inactive,inactive,inactive,inactive
COc1ccc(-c2ccc(CNC(=O)c3cccc(C#N)c3)c(F)c2)cc1CN1CCCN(C)CC1,30%,8%,-4,99% (active),inactive,inactive,inactive,inactive
CC(=O)Nc1cccc(C(=O)Nc2cccc(-c3ccc(-c4nc5ccc(F)cc5[nH]4)cc3)c2)c1,9%,60% (active),5,95% (active),inactive,inactive,inactive,inactive
COc1ccc(Cn2c(Nc3cccc(C(F)(F)F)c3)nc3cc(C(=O)NCCN4CCCC4)cnc32)cc1Cl,31%,10%,0,97% (active),inactive,inactive,inactive,inactive
CN1CCCN(c2ccnc3cc4c(cc23)N(C(=O)c2ccc(Cl)cc2Cl)CC4)CC1,51% (active),6%,-2,100% (active),inactive,inactive,inactive,inactive
O=C(Nc1ccc(F)cc1)c1nc2ccccc2nc1Cl,62% (active),44%,-1,80% (active),inactive,inactive,inactive,inactive
CCN1CCN(c2cc(C)c3cc(NC(=O)C=Cc4cccc(OC)c4OC)ccc3n2)CC1,38%,18%,-3,99% (active),inactive,inactive,inactive,inactive

Structure (SMILES),growth inhibition [1],inhibition [2],inhibition [3] [%],growth inhibition [4],outcome [5],outcome [6],outcome [7],outcome [8]
O=C(NC1CCN(c2ccnc3ccccc23)C1)c1cccc(C(F)(F)F)c1 (stereo not given),86% (active),28%,6,94% (active),inactive,inactive,inactive,inactive
Cc1sc2nc(CSc3ccccc3)nc(N3CCN(CC(=O)N4CCCC4)CC3)c2c1C,69% (active),19%,2,91% (active),inactive,inactive,inactive,inactive
O=C(CCNc1ccnc(NCC2CCCCC2)n1)Nc1ccccc1,48%,55% (active),-3,95% (active),inactive,inactive,inactive,inactive
Cc1ccc(-n2cc(CNCC3CCN(CCO)CC3)c(-c3ccc(F)cc3)n2)cc1,18%,29%,-1,91% (active),inactive,inactive,inactive,inactive
Cc1cc(NCCC(=O)Nc2ccccc2)nc(NCCc2ccc(F)cc2)n1,43%,26%,2,101% (active),inactive,inactive,inactive,inactive
Brc1ccc(Nc2nc(NCC3CCCO3)c3ccccc3n2)cc1 (stereo not given),99% (active),13%,-3,100% (active),inactive,inactive,inactive,inactive
CCCCc1cc(O)c2c(c1)OC(C)(C)C=C2C1=CCN(Cc2ccccc2)CC1,3%,9%,-5,98% (active),inactive,inactive,inactive,inactive
CN(c1ccc2c(c1)nc(NC(=O)C1(c3cc(F)ccc3F)CC1)n2C)c1ccnc(Nc2cccc(CS(C)(=O)=O)c2)n1,46%,42%,6,89% (active),inactive,inactive,inactive,inactive
O=C(/C=C/c1ccc(Cl)c(Cl)c1)NCCCCCN1CCC(c2c[nH]c3c(-c4ccccc4)cccc23)CC1,40%,74% (active),-2,99% (active),inactive,inactive,inactive,inactive
N#Cc1cccc(Nc2cc(C(F)(F)F)nc(Nc3ccccc3)n2)c1,17%,7%,5,92% (active),inactive,inactive,inactive,inactive
O=C(Nc1ccc2c(c1)CCC2)c1ccc(N2CCN(c3ccncc3)CC2)cn1,58% (active),56% (active),2,99% (active),inactive,inactive,inactive,inactive
COc1c(C2CCN(CCCCNC(=O)c3ccc(-c4ccc(C(=O)C(F)(F)F)cc4)cc3)CC2)ccc2c1CCCC2,33%,99% (active),-4,81% (active),inactive,inactive,inactive,inactive
O=C(Nc1ccccc1)Nc1cccc(-c2nn3c(OCC4CCCCN4)cccc3c2-c2ccncc2)c1 (stereo not given),82% (active),9%,-7,97% (active),inactive,inactive,inactive,inactive
O=C(/C=C/c1ccc(Cl)c(Cl)c1)NC1CCC(CN2CCC(c3nc4ccc(O)cc4[nH]3)CC2)CC1 (stereo not given),84% (active),41%,-6,101% (active),inactive,inactive,inactive,inactive
COc1ccc(N2C(N)=NC(N)=NC2(C)C)cc1OC,-4%,13%,-2,95% (active),inactive,inactive,inactive,inactive
Cc1ccc(S(=O)(=O)N(CCCNCc2cccc(O)c2)c2ccccc2)cc1,94% (active),6%,2,95% (active),inactive,inactive,inactive,inactive
CCN(CC)CCCN(C(=O)Nc1ccc(C#N)cc1)c1nc(-c2ccc(F)cc2)cs1,68% (active),36%,0,99% (active),inactive,inactive,inactive,inactive
CCN(CCNS(C)(=O)=O)c1ccc(N)c(C)c1,11%,-4%,-4,91% (active),inactive,inactive,inactive,inactive
CCN(CC)CCN(Cc1ccc(-c2ccc(C(F)(F)F)cc2)cc1)C(=O)Cn1c(CCc2ccccc2F)nc(=O)c2ccccc21,54% (active),39%,-1,95% (active),inactive,inactive,inactive,inactive
CC(C)CC(=O)N(Cc1ccc(-c2ccc(CNC3Cc4ccccc4C3)cc2)cc1)C1CCNCC1,65% (active),20%,-5,85% (active),inactive,inactive,inactive,inactive
